FLuc inh = Firefly luciferase inhibition profiling of diverse chemical library using quantitative high-throughput screening | Luciferin 4-monooxygenase (Photinus pyralis), P08659 | purified P. pyralis luciferase, luminescence, biochemical | Potency, µM (series often up to 115 µM), most hits filed as inhibitors | hit rate 2.5% among 76,000 | AID 1347043, 2019; further: nearly all actives have a fitted effect of over 65% in size
Target sequence (P08659 whole entry, looked up): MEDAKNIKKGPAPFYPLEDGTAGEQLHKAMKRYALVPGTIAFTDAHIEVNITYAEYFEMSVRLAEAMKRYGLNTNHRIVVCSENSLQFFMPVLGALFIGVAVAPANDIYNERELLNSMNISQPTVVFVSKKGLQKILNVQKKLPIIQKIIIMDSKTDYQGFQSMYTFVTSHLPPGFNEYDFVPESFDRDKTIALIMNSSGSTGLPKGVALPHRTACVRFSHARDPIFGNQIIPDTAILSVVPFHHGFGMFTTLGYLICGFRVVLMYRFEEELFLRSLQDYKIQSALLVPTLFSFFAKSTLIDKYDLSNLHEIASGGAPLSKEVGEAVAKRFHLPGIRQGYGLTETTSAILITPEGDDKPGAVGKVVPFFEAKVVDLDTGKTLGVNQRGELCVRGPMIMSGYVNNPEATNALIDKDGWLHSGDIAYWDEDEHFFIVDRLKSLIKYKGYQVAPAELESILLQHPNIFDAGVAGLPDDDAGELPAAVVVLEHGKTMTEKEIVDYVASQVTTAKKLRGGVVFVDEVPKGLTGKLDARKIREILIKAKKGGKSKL
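FLuc 10nM, D-luciferin 10uM, ATP 10uM, Mg acetate 10mM, Tris acetate pH 7.5, Tween/BSA; cpd qHTS; enzyme added last; CCD luminescence.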
HEK cytotox = Cytotoxic Profiling in HEK 293 Cell Line of Diverse Libraries Using Quantitative High-Throughput Screening. HEK 293 viability, ATP luminescence (CellTiter-Glo), 48-72 h. Potency, µM (series often up to 115 µM), for the others: at the top dose activity change, negative = cytotoxicity, actives largely listed as inhibitors. hit rate 6.6% among 94,000. AID 1345083, 2018; further: nearly all actives have a fitted effect of over 60% in size
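ATP-coupled CellTiter-Glo luminescence served as viability read-out, recorded 10 min after reagent addition at room temperature. HEK 293 cells, 250 cells/well, had been incubated with pintool-transferred compound for 48 or 72 hr at 37 degree Celsius.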
NPR1 antag = Natriuretic polypeptide receptor (hNpr1) antagonism - Primary qHTS; Atrial natriuretic peptide receptor 1 (Homo sapiens), P16066; Potency, µM (titrated, usually from 46.3 µM), without a hit: at the top dose activity change, negative = inhibition, usual class: inhibitors; AID 1347048, 2019; hit rate 1.6% among 76,000; HEK293 hNpr1 GloSensor cGMP, ANP-stimulated luminescence; calls by dose curve; further: nearly all actives have a fitted effect of over 60% in size
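Compound pre-incubated 30 min at room temperature on GloSensor-loaded HEK293 cells stably carrying hNpr1 and the pGS-40F cGMP biosensor. Stimulation uses hNppA at 0.1 nM final; luminescence is taken at baseline and 20 min post-agonist.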
GPT2 inh = Primary qHTS assay for inhibitors of Glutamate pyruvate transaminase 2 (GPT2); hit rate 0.25% among 100,000; Recombinant GPT2, coupled pyruvate oxidase/HRP Amplex Red fluorescence; Potency, µM (series often up to 57.7 µM), without a hit: top-dose activity change, negative = inhibition, hits mostly inhibitors; further: nearly all actives have a fitted effect of over 60% in size
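GPT2 10ng/uL, a-KG 250uM, L-Ala 2mM, HEPES pH7.5 + 0.0001% Tween; 30 min RT. Then Amplex mix (PO/HRP/ThPP), 30 min RT dark, fluorescence. AOA 50uM used as positive control.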
NIH3T3 tox = Cytotoxic Profiling in NIH 3T3 Cell Line of Diverse Libraries Using Quantitative High-Throughput Screening | NIH 3T3 viability, CellTiter-Glo ATP luminescence, 48-72 h | hit rate 4.3% among 94,000 | Potency, µM (doses to about 96.7 µM), for inactives: at the highest dose activity change, negative = cytotoxicity, hits mostly inhibitors; further: nearly all actives have a fitted effect of over 55% in size
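ATP-dependent luminescence (CellTiter-Glo) served as the viability signal for NIH 3T3 cells treated with compound for 48 or 72 hr at 37 °C.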
* marks the source's active call; other numbers are inactive results; i = inactive; ? = inconclusive; . = no result shown; ! = not confirmed by another sample; [ ] = dose if it differs, or a comment. Sampled rows, rich in hits. Any-hit rate of the full collection: about 10%. Unless noted, the call rests on the fitted dose curve; in most records, active means well fitted curve in the direction sought with a large enough effect; inconclusive means small, poorly fitted or top-dose-only effect, or another doubt; inactive means no such curve, though single readings can be large; an effect the other way counts as inactive or inconclusive. On the % scale 0 is the no-effect control and ±100 the full control effect; potency means the concentration at half of the fitted maximal effect.

SMILES	FLuc inh	HEK cytotox	NPR1 antag	GPT2 inh	NIH3T3 tox
O=C(NCc1cccs1)C1CCCCN1Cc1ccc(-c2cccs2)cc1 (stereo unspecified)	.	31.6µM*	.	-3.2%	28.2µM*
COc1ccc(CCNC(=O)c2cc3c(=O)[nH]c(C)cn3n2)cc1OC	i	0.7%	7.1%	i	-13.3%
Cc1noc(C)c1[S+](=O)([O-])N1CCCC1C(=O)N1CCC(c2ccccc2)CC1 (stereo unspecified)	.	?	.	i	?
Cc1cn(C[C@H](NC(=O)c2cccc(F)c2)C(=O)O)c(=O)[nH]c1=O	i	-13.4%[172 µM]	-2.0%[70.6 µM]	0.1%[88.5 µM]	-22.8%[174 µM]
CCN1CCN(c2ccc(-c3nc(CCCc4ccccc4)no3)cn2)CC1	?	?	-12.7%	-24.5%	?
NC1CC(c2nnc(COc3ccc4c(c3)CCNCC4)n2C2CC2)C1 (stereo unspecified)	i	17.8µM*!	1.4%	-6.1%	?
O=c1n(-c2ccc([N+](=O)[O-])cc2)nc2n1CCN(Cc1ccc(C(F)(F)F)cc1)C2	i	35.5µM*	14.1µM*	-1.8%	?
Cc1ncc(CN2CCCC2C(=O)Nc2ccc(-c3cccc(F)c3)cc2)[nH]1 (stereo unspecified)	i	?	-1.6%	-3.2%	?
CC1=C[C@@H](CN2CCN(c3ncccn3)CC2)[C@H](C(C)C)C[C@H]1Cc1nnc(Cc2c[nH]c3ccccc23)o1	i	44.7µM*	-0.1%	3.8%	?
O=C(c1ccoc1)N1CCC(N2C[C@H](Oc3ccccc3)[C@@H]2c2ccncc2)CC1	.	-24.2%	.	-54.7%	-24.4%
Cc1ccc(Nc2ccnc(N3CCC(NC(=O)N(C)C)CC3)n2)cc1	.	?	.	i	44.7µM*
Cc1cc2cc(-c3c(C)noc3C)nc(N(C)CCN(C)C)c2o1	i	100µM*	3.9%[70.6 µM]	-4.2%[88.5 µM]	?
COc1ccccc1Nc1ccnc(N2CCN(C(=O)c3ccc(Cl)nc3)CC2)n1	.	?	.	i	?
O=C(Nc1cnc(-c2ccc(Cl)cc2)nc1)c1ccc(F)c(F)c1	?	-22.5%	-9.9%	i	-17.0%
c1cc(-c2cc3c(ccn3Cc3ccncc3)c(N3CCOCC3)n2)cc(N2CCOCC2)c1	i	?	-1.7%	i	31.6µM*
CCc1nn(-c2ccc(OC)cc2)c(Oc2ccccc2F)c1CCC(=O)NCCOC	i	-15.3%	1.2%	i	?
CC(C)N1CCC2(CC1)CN(C(=O)c1cnccn1)Cc1ccccc1O2	.	i	.	i	-20.4%
CN(c1cc(=O)c2ccnc(-c3ccccc3Oc3ccccc3)c2o1)C1CCOCC1	i	-28.8%[172 µM]	-3.6%[70.6 µM]	?	-93.1%[138 µM]
OCCN1CCN(c2ccc(-c3nc(-c4cccc(C(F)(F)F)c4)no3)cn2)CC1	28.2µM*	?	?	-30.9%	25.1µM*
Cc1nc(-c2ccccc2)n(CC(=O)Nc2ccc(F)cc2)c(=O)c1CCO	i	?	-11.0%	-4.4%	?
O=C(c1nc2cccnc2n(Cc2ccccc2)c1=O)N1CCC(c2ccccc2)CC1	.	?	.	-12.6%	?
Cc1cnc(CC2CCN(S(=O)(=O)c3ccc4c(c3)CCC4)C2)n1CC1CC1 (stereo unspecified)	i	50.1µM*	?	3.7%	?

Screening results from PubChem.
